# An excerpt weighted towards active compounds, which were near 19% of everything screened.
# S-ASM inh: Inhibitors of Secretory Acid Sphingomyelinase (S-ASM): qHTS | Sphingomyelin phosphodiesterase (Homo sapiens), P17405 | placental ASM, HMU-PC fluorogenic substrate, 60 min | Potency, µM (series often up to 57.5 µM), inactives show top-dose activity change, negative = inhibition, usual class: inhibitors | actives 0.006% (n = 340,000) | AID 504937, 2011; also: potency is read from the fitted curve at half-maximal effect
# Target sequence (P17405 47-631 limits assumed): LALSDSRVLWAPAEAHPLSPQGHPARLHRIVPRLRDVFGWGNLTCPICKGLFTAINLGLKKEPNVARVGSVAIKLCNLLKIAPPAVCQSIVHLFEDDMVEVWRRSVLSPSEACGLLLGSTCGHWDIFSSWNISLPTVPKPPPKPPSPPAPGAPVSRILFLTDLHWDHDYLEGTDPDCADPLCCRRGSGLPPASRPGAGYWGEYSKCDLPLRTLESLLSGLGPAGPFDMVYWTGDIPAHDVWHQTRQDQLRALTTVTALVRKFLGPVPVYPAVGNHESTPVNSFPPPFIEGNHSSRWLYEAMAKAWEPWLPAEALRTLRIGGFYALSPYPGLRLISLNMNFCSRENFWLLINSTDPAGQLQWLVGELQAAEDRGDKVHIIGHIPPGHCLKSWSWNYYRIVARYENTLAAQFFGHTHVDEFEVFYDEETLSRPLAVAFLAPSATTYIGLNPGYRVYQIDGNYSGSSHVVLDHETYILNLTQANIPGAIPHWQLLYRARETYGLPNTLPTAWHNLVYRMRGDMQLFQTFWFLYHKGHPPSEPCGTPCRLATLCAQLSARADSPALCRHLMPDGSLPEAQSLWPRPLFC
#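 Fluorogenic HMU-PC substrate (9 uM final) is turned over by placental ASM in 60 min at 37 C after a 10 min compound preincubation. Reaction ended by alkaline stop (pH 10), with fluorescence read at 386/447 nm.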
# IL1B secr inh: qHTS for Inhibitors of Inflammasome Signaling: IL-1-beta AlphaLISA Primary Screen; activity change, % at 57.5 µM; THP-1 LPS/ATP IL-1B secretion, AlphaLISA, 16 h; stronger effect = lower value; actives 4.7% (n = 360,000); AID 743279, 2014; in the data active = activity change below about -50%; inconclusive = mostly about -30% to -49%; also: % is scaled to controls: 0 for no effect and ±100 for the full control effect
#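 THP-1 cells pretreated 1 hr with compounds (up to 57.5 uM final), then stimulated with LPS (250 ng/mL final) plus ATP (1.25 mM final); secreted IL-1B measured by AlphaLISA after 16 hr, decreased signal indicating inhibition.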
# TDP1 cell CPT: qHTS for Inhibitors of human tyrosyl-DNA phosphodiesterase 1 (TDP1): qHTS in cells in presence of CPT | chicken DT40 Tdp1-/-;hTDP1 cells + 20 nM CPT, ATP luminescence, 48 h | Potency, µM (highest dose often 46.2 µM), inactives show at the top dose activity change, negative = growth inhibition, hits mostly inhibitors | actives 12% (n = 420,000); also: potency is read from the fitted curve at half-maximal effect; % is scaled to controls: 0 for no effect and ±100 for the full control effect; nearly all actives have a fitted effect of over 55% in size
#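 Chicken DT40 Tdp1-/- cells complemented with human TDP1, 400 cells/well, exposed to compounds plus 20 nM camptothecin for at least 48 h at 37 C; viability read as ATP content by CellTiter-Glo luminescence.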
# TGFb SMAD3 inh: qHTS for Inhibitors of TGF-b. actives 1.2% (n = 410,000). Potency, µM (highest dose often 46.1 µM), without a hit: at the highest dose activity, negative = inhibition, usual class: inhibitors. HepG2 CAGA-GFP TGF-b/SMAD3 reporter, GFP fluorescence, 18 h; TGF-beta stimulated, 500 pg/mL final. AID 588855, 2011; also: potency is read from the fitted curve at half-maximal effect; % is scaled to controls: 0 for no effect and ±100 for the full control effect; nearly all actives have a fitted effect of over 65% in size
#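 Using HEPG2 CAGA-GFP reporter cells at 1000 cells/well, we pinned test compounds, stimulated with recombinant TGF-beta (500 pg/mL final) and measured total well GFP after 18 h.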
# HepG2 viability: qHTS for Inhibitors of TGF-b: Cytotox Counterscreen | HepG2 CAGA-GFP viability, ATP luminescence, 18 h | Potency, µM (series often up to 46.1 µM), for inactives: at the top dose activity change, negative = cytotoxicity, most hits filed as cytotoxic | actives 0.76% (n = 410,000) | AID 588856, 2011; also: potency is read from the fitted curve at half-maximal effect
#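 CellTiter-Glo luminescence gave cytotoxicity after 18 hours at 37 degrees C. The cells were HepG2 CAGA-GFP in 1% FBS DMEM, stimulated with 500 pg/mL TGF-beta after compound addition. %Activity was normalised to no-cell wells (complete cell-killing) and DMSO (no toxicity), and curves were fitted and classified.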
# DT40 TDP1 no CPT: qHTS for Inhibitors of human tyrosyl-DNA phosphodiesterase 1 (TDP1): qHTS in cells in absence of CPT; actives 15% (n = 420,000); DT40 Tdp1-/- hTDP1 cells, no CPT, ATP luminescence, 48 h; Potency, µM (titrated, usually from 46.2 µM), for inactives: at the highest dose activity change, negative = growth inhibition, actives largely listed as inhibitors; AID 686978, 2013; also: potency is read from the fitted curve at half-maximal effect; % is scaled to controls: 0 for no effect and ±100 for the full control effect; nearly all actives have a fitted effect of over 55% in size
#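 Readout: luminescence from CellTiter-Glo after 30 min in the dark at RT. Cells: DT40 Tdp1-/- with stable hTDP1, 400/well. Exposure: compounds alone, ≥48 hr, 37 °C.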
# * = called active by the depositor; i = inactive; ? = inconclusive; . = not tested or not shown. Unless noted, calls follow the shape of the dose curve; as a rule, active = well fitted curve in the direction sought with a large enough effect; inconclusive = small, poorly fitted or top-dose-only effect, or another doubt; inactive = no such curve, though single readings can be large; an effect the other way counts as inactive or inconclusive.
SMILES,S-ASM inh,IL1B secr inh,TDP1 cell CPT,TGFb SMAD3 inh,HepG2 viability,DT40 TDP1 no CPT
Cc1ccc(CNC(=O)C2CCC(=O)N(Cc3cccc(C(F)(F)F)c3)C2)o1 (stereo not drawn),.,5,?,15%,-1%,-28%
CC(C(=O)Nc1ccccc1)c1ccc(-c2ccccc2)c(F)c1 (stereo not drawn),-11%,?,18µM*,?,-8%,23µM*
COc1ccc(N2CCN(C(=O)c3cccc(-n4c(C)nc5cccnc54)c3)CC2)cc1,.,.,16µM*,-15%,3%,23µM*
O=C(CCl)Nc1cccc(S(=O)(=O)NC2=NCCC2)c1,5%,-99*,8.2µM*,11µM*,14µM*,6.5µM*
CCCN(CCC)C(=O)Cn1nnc2sc(-c3ccccc3)cc2c1=O,.,.,-3%,-12%,4%,-1%
C=CC(=O)N1C/C(=C/c2ccc(F)cc2)C(=O)/C(=C\c2ccc(F)cc2)C1,-13%,-84*,0.82µM*,?,20µM*,-104%
CCCCn1nc(C(=O)NC2CCCCC2)c2ccccc2c1=O,.,-8,?,-9%,-2%,12µM*
CC(=O)N=c1nc(-c2ccccc2)n(-c2ccccc2)s1,.,.,-10%,0%,-22%,?
COc1ccc(NC(=O)C2(C)Cc3c(-c4cccc(C(N)=O)c4)ccnc3O2)cc1 (stereo not drawn),.,-6,3.7µM*,9%,-2%,3.7µM*
Cc1nn(Cc2ccc(Cl)c(Cl)c2)c(C)c1NC(=O)c1cc(CC(C)C)on1,-5%,-2,18µM*,?,1%,23µM*
CC(=O)c1c(C)[nH]c(C(=O)Nc2cccc(S(=O)(=O)N3CCOCC3)c2)c1C,-1%,67,?,-26%,-23%,?
Cc1c(CNC2CCCCC2)c(C(=O)O)c(C)n1Cc1ccccc1F,.,.,5%,-9%,-1%,6%
CCOc1cc(CNCCO)cc(Br)c1OCc1ccccc1,0%,-80*,18µM*,?,-143%,16µM*
CC1CCc2sc(C(=O)NNC(=S)NC3CC3)cc2C1 (stereo not drawn),-1%,-1,-25%,-8%,-2%,2%
Cc1ccc(S(C)(=O)=O)cc1C(=O)OCC(=O)N(Cc1ccccc1)Cc1ccccc1,-3%,-3,21µM*,-13%,-21%,16µM*
COc1ccc(-c2ccc(C3C(C#N)=C(N)Oc4n[nH]c(C)c43)o2)cc1 (stereo not drawn),-2%,-3,21µM*,?,-38%,21µM*
CCCCCCCCCCCC(=O)OCC(O)CO (stereo not drawn),.,.,-3%,.,.,-22%
CC1CCCCN1C(=O)CSc1nc(N)nc(N)n1 (stereo not drawn),6%,7,9%,21%,3%,-16%
Cc1cc(=O)n2c(C(=O)Nc3ccc(F)c(Cl)c3)c(C(=O)Nc3cccc(C)c3C)sc2n1,.,.,?,5%,4%,?
Cc1cc(NS(=O)(=O)c2cn(C)c(C)n2)ccc1Br,.,.,?,15%,1%,-11%
Cc1ccccc1C(=O)N1CCc2c(cnc(C)c2CNC(=O)CN2CCCCC2)C1,.,.,3%,.,.,-11%
O=C(c1ccccc1)N1CCN(C2c3cccc4cccc(c34)C2NS(=O)(=O)c2ccccc2)CC1 (stereo not drawn),-2%,-5,?,0%,1%,?
COCCN(Cc1cc2cc3c(cc2nc1Cl)OCO3)C(=O)Nc1ccccc1OC,0%,-26,16µM*,0%,-4%,23µM*
CCC1Sc2ccc(S(=O)(=O)N3CCN(c4ccccc4)CC3)cc2NC1=O (stereo not drawn),-7%,23,15µM*,-23%,-16%,?
CCCCN(c1ccccc1)c1ncnc2c1cnn2-c1ccc(Cl)cc1,.,.,16µM*,10%,1%,18µM*
SMILES,S-ASM inh,IL1B secr inh,TDP1 cell CPT,TGFb SMAD3 inh,HepG2 viability,DT40 TDP1 no CPT
CCCCN1CCc2nc(Nc3ccc(OC)cc3OC)ncc2C1,.,.,?,-9%,5%,?
O=C(Cn1c(=O)sc2ccccc21)Nc1ccccc1C(=O)O,6%,23,-7%,6%,-22%,-7%
OC(CSc1nnnn1-c1ccccc1)Cn1c2ccccc2c2ccccc21 (stereo not drawn),.,-22,?,.,.,?
CCOC(=O)c1c(NC(=O)c2cc(=O)c3ccc(C)cc3o2)sc(C)c1C,.,.,-9%,-1%,5%,-2%
CCn1c(=O)c2sccc2n2c(CCCC(=O)N3CCN(c4ccccn4)CC3)nnc12,4%,-25,?,2%,5%,?
COCCCNc1nc2c(S(=O)(=O)c3ccccc3)nnn2c2ccc(Cl)cc12,.,.,-1%,-6%,-4%,-6%
CCc1ccc(-c2cn(C3CCCCC3)c(=S)[nH]2)cc1,-5%,-68*,?,-19%,-3%,8.2µM*
CCCCC(=O)N(C)c1c(C)nc2ccc(C(=O)NCCOc3ccc(OC)cc3)cn12,.,-4,-19%,-2%,-25%,-30%
COc1ccc(C(=O)N2CCCC(c3nc(-c4ccc(OC)c(OC)c4)no3)C2)c(OC)c1 (stereo not drawn),0%,0,?,-20%,-76%,?
CCOc1cccc(-c2nnc3sc(-c4cccs4)nn23)c1,2%,-13,15µM*,-11%,-9%,13µM*
CCN(CC)C(=O)c1sc2c(c1C)c(=O)n(-c1ccc(Cl)c(Cl)c1)c(=O)n2CC(=O)Nc1cccc(OC)c1,.,.,-21%,-19%,-1%,-8%
COc1ccc(CNC(=O)CCC2N=C3c4ccccc4N=C(SCc4cccc(F)c4)N3C2=O)cc1 (stereo not drawn),.,.,?,?,-33%,?
O=C(NNC(=O)c1csc(-c2cccs2)n1)c1ccc(Cl)cc1,.,-2,?,?,-11%,?
C[C@H]1Cn2cnc(C(=O)Nc3cccc(Cl)c3)c2C(=O)N1,.,-9,?,0%,-30%,12µM*
COc1ccc(N(C(=O)Cn2nnc(-c3ccccc3F)n2)C(C(=O)NCC2CCCO2)c2ccc(Cl)cc2)cc1 (stereo not drawn),2%,13,?,3%,-1%,9.2µM*

# Assay outcomes from PubChem.
